Experiments:
Assay in all cases: protein domain microarray probed with biotinylated miRNA; Domain array: 20 mM Tris-HCl pH 7.4, 200 mM KCl, 0.2 mM EDTA, 0.05% NP40, 2 ug/ul heparin, overnight 4 C. ORF array: PBS pH 7.0 with RNase inhibitor, 100 ng RNA; high values mean tight binding
Conditions in all cases: ssRNA
SF3B4 = SF3B4 (Homo sapiens, UniProt Q15427)
SFRS15 = molecular target: T1, SFRS15 (Homo sapiens, UniProt O95104)
T1 sequence: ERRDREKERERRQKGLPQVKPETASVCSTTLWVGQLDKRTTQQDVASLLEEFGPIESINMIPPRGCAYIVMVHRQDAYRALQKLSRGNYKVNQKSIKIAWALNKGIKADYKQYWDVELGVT

RBMY1D / RBMY1E = RBMY1D / RBMY1E (Homo sapiens, UniProt P0DJD3)
Chain of RBMY1D / RBMY1E (P0DJD3 1-110): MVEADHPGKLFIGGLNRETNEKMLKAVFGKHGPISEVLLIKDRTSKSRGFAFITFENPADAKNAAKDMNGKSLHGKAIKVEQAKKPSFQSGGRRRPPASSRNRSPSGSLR

SF2 = SF2 (Homo sapiens, UniProt Q07955)
Chain of SF2 (Q07955 1-220): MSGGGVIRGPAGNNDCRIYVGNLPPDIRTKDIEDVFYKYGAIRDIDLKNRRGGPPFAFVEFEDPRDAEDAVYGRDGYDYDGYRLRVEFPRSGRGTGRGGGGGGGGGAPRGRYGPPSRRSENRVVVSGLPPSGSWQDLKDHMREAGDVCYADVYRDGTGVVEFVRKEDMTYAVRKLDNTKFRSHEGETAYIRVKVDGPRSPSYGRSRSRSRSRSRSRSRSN

PTBP2 = PTBP2 (Homo sapiens, UniProt Q9UKA9)
Chain of PTBP2 (Q9UKA9 40-531): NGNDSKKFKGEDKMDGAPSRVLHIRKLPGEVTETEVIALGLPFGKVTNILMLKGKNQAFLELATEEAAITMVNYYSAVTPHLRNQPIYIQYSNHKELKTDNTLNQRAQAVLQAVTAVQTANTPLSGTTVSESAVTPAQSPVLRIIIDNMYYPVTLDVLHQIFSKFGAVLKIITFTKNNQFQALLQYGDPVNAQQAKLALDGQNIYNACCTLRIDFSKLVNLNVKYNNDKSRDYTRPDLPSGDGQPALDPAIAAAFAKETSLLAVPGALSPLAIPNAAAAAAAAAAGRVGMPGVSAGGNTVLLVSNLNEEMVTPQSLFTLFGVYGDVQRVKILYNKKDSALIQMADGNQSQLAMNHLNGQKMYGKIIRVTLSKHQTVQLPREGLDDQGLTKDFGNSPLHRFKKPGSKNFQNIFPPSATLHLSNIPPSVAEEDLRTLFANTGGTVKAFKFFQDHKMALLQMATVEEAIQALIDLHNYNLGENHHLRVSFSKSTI

SR140 = SR140 (Homo sapiens, UniProt O15042)
Chain of SR140 (O15042 250-375): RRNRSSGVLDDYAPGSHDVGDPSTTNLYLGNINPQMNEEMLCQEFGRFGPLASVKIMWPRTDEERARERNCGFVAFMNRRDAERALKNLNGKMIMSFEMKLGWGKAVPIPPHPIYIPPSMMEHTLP

RBM22 = molecular target: T2, RBM22 (Homo sapiens, UniProt Q9NW64)
T2 sequence: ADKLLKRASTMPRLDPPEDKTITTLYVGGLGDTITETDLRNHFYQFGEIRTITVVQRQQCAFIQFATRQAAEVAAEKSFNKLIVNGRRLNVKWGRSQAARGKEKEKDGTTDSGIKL

RBPMS2 = RBPMS2 (Homo sapiens, UniProt Q6ZRY4)
Chain of RBPMS2 (Q6ZRY4 10-130): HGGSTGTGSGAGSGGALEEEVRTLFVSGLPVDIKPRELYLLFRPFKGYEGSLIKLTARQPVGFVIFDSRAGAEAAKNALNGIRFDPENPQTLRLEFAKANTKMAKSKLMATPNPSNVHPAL

SFRS3 = molecular target: T3, SFRS3 (Homo sapiens, UniProt P84103)
T3 sequence: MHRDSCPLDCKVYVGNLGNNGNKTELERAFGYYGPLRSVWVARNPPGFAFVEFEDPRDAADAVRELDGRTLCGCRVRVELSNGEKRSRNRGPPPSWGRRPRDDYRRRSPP

TRSPAP1 = molecular target: T4, TRSPAP1 (Homo sapiens, UniProt Q9NX07)
T4 sequence: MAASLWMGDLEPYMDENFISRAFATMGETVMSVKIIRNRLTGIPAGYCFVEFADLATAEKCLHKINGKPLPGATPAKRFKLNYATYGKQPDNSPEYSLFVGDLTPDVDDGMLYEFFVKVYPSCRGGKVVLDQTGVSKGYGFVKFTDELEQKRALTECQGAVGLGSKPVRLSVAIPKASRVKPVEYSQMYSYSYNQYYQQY

Chain of SF3B4 (Q15427 1-200): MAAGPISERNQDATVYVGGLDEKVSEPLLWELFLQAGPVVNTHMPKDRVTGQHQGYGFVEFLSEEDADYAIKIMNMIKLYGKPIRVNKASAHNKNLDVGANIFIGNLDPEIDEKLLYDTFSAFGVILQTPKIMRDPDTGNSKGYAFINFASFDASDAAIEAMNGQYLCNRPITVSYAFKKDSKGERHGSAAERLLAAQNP

Sequence	binding signal (SF3B4) [fluorescence intensity]	binding signal (SFRS15) [fluorescence intensity]	binding signal (RBMY1D / RBMY1E) [fluorescence intensity]	binding signal (SF2) [fluorescence intensity]	binding signal (PTBP2) [fluorescence intensity]	binding signal (SR140) [fluorescence intensity]	binding signal (RBM22) [fluorescence intensity]	binding signal (RBPMS2) [fluorescence intensity]	binding signal (SFRS3) [fluorescence intensity]	binding signal (TRSPAP1) [fluorescence intensity]
UGAGGUAGUAGGUUGUGUGGUU	1290 ± 27	289 ± 27.3	1420 ± 19.5	895.8 ± 6.29	166 ± 17.3	149 ± 8.63	126 ± 31.8	515 ± 10.3	276 ± 12.7	332 ± 22.4
UGAGGUAGUAGGUUGUAUGGUU	638.1 ± 5.52	154.2 ± 0.983	1480 ± 96.8	700 ± 28	147 ± 8.05	80.2 ± 12.3	113.1 ± 0.177	434 ± 21.2	235 ± 17.9	269 ± 24.3
CAGUGCAAUGAUGAAAGGGCAU	1680 ± 98.9	141 ± 12.5	1280 ± 58.5	702.4 ± 1.9	55.4 ± 5.87	43.9 ± 3.02	52.6 ± 1.44	1650 ± 53.9	219 ± 8.61	84.1 ± 10.6
UGAGGUAGUAGGUUGUAUAGUU	346 ± 11.8	46.2 ± 1.86	892 ± 33.6	70.4 ± 4.98	49.5 ± 9.89	32 ± 0.467	25.7 ± 2.21	118 ± 2.62	37.7 ± 9.2	79.2 ± 10.3
AGAGGUAGUAGGUUGCAUAGUU	1440 ± 72.2	153 ± 14.1	2080 ± 121	925 ± 29.4	96.6 ± 13.3	142.1 ± 1.25	71.81 ± 0.233	1780 ± 12.1	324.4 ± 0.806	351 ± 8.57
UAGCUUAUCAGACUGAUGUUGA	700 ± 28.6	22.3 ± 2.16	817.2 ± 6.26	126 ± 12.9	23.2 ± 6.02	21.9 ± 3.08		37.6 ± 9.28	34.7 ± 4.07	45.5 ± 1.42

From article PMC11574364
